Compound activity from PubChem BioAssay.
An excerpt weighted towards active compounds, which were near 5.4% of everything screened.
CSC inhib: blocks cancer stem cells | AID 2717 | 300,000 compounds, 1.1% hits | cancer stem cell-like cells viability, luminescence | inhibition, % at 7.5 µM; in the data active = inhibition above about 75%; inconclusive = no clear call, values can overlap the other calls; tested in HMLE shEcad cells
Mdm2 MdmX PPI: human Mdm2/MdmX binding inhibition. O15151+Q00987. SaOS-2 split-luciferase Mdm2/MdmX complementation, luminescence. inhibition, % at 8 µM. 330,000 compounds, 3% hits. AID 485346;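 active = inhibition of at least 50% at 8 µM in the primary screen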
SKKanGAS inh: SKKanGAS growth inhibition. inhibition, % at 7.5 µM. AID 1662. S. pyogenes SKKanGAS, kanamycin growth, BacTiter-Glo, 6 h. 300,000 compounds, 1.3% hits;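 active = mean replicate score, as percent of positive control median, at least 50; inconclusive = mean below 50 but one replicate at or above 50; inactive = mean and every replicate below 50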;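 also: strain carries kanamycin resistance gene driven by streptokinase promoter and grows in 40 µg/ml kanamycin; loss of luminescence reflects streptokinase promoter inhibition or plain growth inhibition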
Beta cell apopt: beta cell apoptosis inhibition | 300,000 compounds, 0.8% hits | AID 435005 | protection from apoptosis, % (test concentration not listed) | INS-1E cytokine-induced death, ATP luminescence, 48 h; percent of positive-control rescue, neutral wells zero;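 active = Every replicate reaches about 75%, or at least half do and their mean reaches it too, limit read from the data; inconclusive = At least half of replicates reach the limit but their mean does not; inactive = Under half of replicates reach the limit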;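 also: higher means more ATP so stronger rescue from cytokine killing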
MPTP block: inhibitors of mitochondrial permeability transition pore | inhibition, % at 10 µM | 360,000 compounds, 1.4% hits | AID 602449 | isolated mouse mitochondria, Ca2+ swelling absorbance, 30 min;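 active = inhibition of 50% or more, scaled per plate between neutral and stimulator controls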
Calb FLC: C. albicans growth modulation with fluconazole; 300,000 compounds, 0.57% hits; growth inhibition, % (test concentration not listed); C. albicans CaCi-2 (fluconazole-resistant clinical isolate) + fluconazole, Alamar Blue growth, 48 h;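 active = growth inhibition above about 58% in most replicates, limit read from the data, passing the limit was not always enough; inconclusive = exactly half the replicates above a set limit; inactive = most replicates below a set limit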;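 also: all wells also contain fluconazole at 8 µg/ml as a sub-toxic cotreatment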
A number is an active result; 0 = inactive; ? = inconclusive; - = no result shown.

SMILES | CSC inhib | Mdm2 MdmX PPI | SKKanGAS inh | Beta cell apopt | MPTP block | Calb FLC
Cc1ccc(S(=O)(=O)N2[C@@H](CO)CO[C@H]2CC(=O)c2ccccc2)cc1 | - | - | - | - | 0 | -
COc1cccc2cc(NC(=O)C3CCCCC3)c(=O)oc12 | 0 | 0 | 0 | 0 | 0 | 0
CCC1(c2ccccc2)NC(=S)N(c2ccc(C)cc2)N1 (configuration not stated) | - | 0 | 0 | 0 | 0 | 106
CC(C)(C)c1ccc(OC(=O)c2cccnc2)cc1 | 0 | 0 | 0 | - | 0 | 0
COc1ccccc1-c1csc(Cc2nnc3n2CCCCC3)n1 | 0 | 0 | 0 | 0 | 0 | 0
CCN([C@H](CO)CC(C)C)S(=O)(=O)c1ccccc1 | - | 0 | - | - | 0 | -
Cc1cccc(NC(=O)c2cccnc2Oc2ccccc2)c1C(=O)O | 0 | 0 | 0 | 0 | 0 | 0
Cc1nn(Cc2ccc(F)cc2)c2sc(C(=O)Nc3ccc(N4CCOCC4)cc3N3CCOCC3)cc12 | 0 | 0 | 0 | 0 | 0 | 0
Cc1c(Cl)cnc(NC(=O)CSc2nncs2)c1Cl | 0 | 0 | 0 | 0 | 0 | 112
COc1cccc(-c2nnc(NC(=O)c3cccc(F)c3)o2)c1 | 0 | 0 | 86.8 | 0 | 0 | 0
COc1ccc(-c2csc(NC(C)=O)n2)cc1OC | 0 | 0 | 0 | 0 | 0 | 0
Cc1ccc(CNCc2cc(Cl)ccc2O)cc1 | 0 | 0 | - | 0 | 0 | -
Cc1ccc(-c2nc(-c3cccnc3)no2)c(C)c1 | 0 | 0 | 0 | 0 | 0 | 95
COc1ccc(Cl)cc1C(=O)NNC(=S)NC(=O)c1cc(-c2ccc(Cl)cc2)nc2ccccc12 | 0 | 0 | 70.8 | 0 | 0 | 0
Cc1cc(C(C)(C)C)cc(C)c1COC(=O)c1cccnc1 | 0 | 0 | 64 | 0 | 0 | 0
CCN1C(=O)/C(=C/c2cn(-c3ccccc3)nc2-c2cccnc2)SC1=S | - | - | - | - | 0 | -
N#CCCn1nc(-c2ccccc2)cc1Nc1ccccc1NC(=O)C(F)(F)F | 0 | 0 | 0 | 0 | 0 | 0
CC(C)[C@H](NC(=O)N1CC(=O)Nc2ccccc21)C(=O)N[C@@H](Cc1ccccc1)C(=O)O | 0 | 0 | 94.2 | - | 0 | 0
O=C(CN1C(=O)CCC1=O)Nc1nc(-c2cccs2)cs1 | - | 0 | 0 | 0 | 0 | 0
Cc1oc(/N=C/c2ccccc2)c(C#N)c1C | 99 | 0 | 0 | 165 | 0 | 0
CCOC(=O)c1ccc(NC(=O)c2nc[nH]c2C(=O)N[C@@H](CC(C)C)C(=O)OCc2ccccc2)cc1 | 0 | 0 | 63 | 0 | 0 | 0
Cc1ccc2c(Cl)cc(Cl)c(OCC(=O)NC(C)(C)C)c2n1 | 0 | 0 | 49.9 | 0 | 0 | 0
Cc1cc(C)nc(NNS(=O)(=O)c2c(F)cc(F)cc2Br)n1 | 0 | 0 | - | 0 | 0 | -
O=C(Nc1ccc(-c2csc(Nc3ccc(Cl)cc3)n2)cc1)c1ccccc1 | 0 | 0 | - | 0 | 0 | -
COc1ccc2c(c1)-c1c(sn(-c3ccccc3)c1=S)C(C)(C)N2 | 0 | 0 | 0 | 0 | 0 | ?
SMILES | CSC inhib | Mdm2 MdmX PPI | SKKanGAS inh | Beta cell apopt | MPTP block | Calb FLC
CC(=O)c1ccc(-n2cc(-c3ccc(C(C)(C)C)cc3)[n+]3c2SCCC3)cc1 | - | 0 | 0 | 0 | 0 | 101
O=C1/C(=C\c2ccco2)SC(=S)N1Cc1ccccc1 | 0 | 0 | 0 | 0 | 0 | 0
COc1ccccc1NC(=O)Nc1nc(CC(=O)Nc2cc(F)ccc2F)cs1 | - | 0 | 82 | 0 | 0 | 0
O=C(OC[C@H]1O[C@@H](OC(=O)c2cc(O)c(O)c(OC(=O)c3cc(O)c(O)c(O)c3)c2)[C@H](OC(=O)c2cc(O)c(O)c(OC(=O)c3cc(O)c(O)c(O)c3)c2)[C@@H](OC(=O)c2cc(O)c(O)c(OC(=O)c3cc(O)c(O)c(O)c3)c2)[C@@H]1OC(=O)c1cc(O)c(O)c(OC(=O)c2cc(O)c(O)c(O)c2)c1)c1cc(O)c(O)c(OC(=O)c2cc(O)c(O)c(O)c2)c1 | 90 | - | - | 0 | - | -
CCOC(=O)CSc1ccc2nnc(CCNS(=O)(=O)c3ccc(C)cc3)n2n1 | 0 | 0 | 0 | 0 | 0 | 0
c1ccc(NC2=NCCN2CCC2CCCCC2)cc1 | 0 | 0 | 0 | 0 | 0 | 0
Cc1ccc(C#N)c(SCc2cc3c(cc2Cl)OCO3)n1 | 0 | 0 | 0 | 0 | 0 | 0
Cc1cc(C)n(-c2nc(NCC(C)O)c3c4c(sc3n2)COC(C)(C)C4)n1 (configuration not stated) | 0 | 0 | 0 | 0 | 0 | 0
Cc1cc(NC(=O)/C=C/c2ccc(Cl)cc2)no1 | 78 | 0 | 0 | 0 | 0 | 0
